# Screening results as filed in PubChem.
# Sampled rows, rich in hits. Any-hit rate of the full collection: about 4.4%.
# NFkB transloc pot – enhances IL-1B driven NFkB nuclear translocation | HUVEC IL-1B NFkB p65 nuclear translocation imaging | activation, % at 2 µM | 94,000 tested, 0.3% active | AID 819;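 active = activation above 40%, about the mean plus 3 SD, also judged a hit on visual image review; inconclusive = activation above 40% but not a hit on visual review; inactive = activation not above 40% and no visual hit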;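 note: percent activation is computed from the nuclear over cytoplasmic p65 intensity ratio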
# IL1B NFkB inh – blocks IL-1B driven NFkB nuclear translocation in HUVEC cells. AID 796. 94,000 tested, 0.43% active. inhibition, % at 2 µM. HUVEC IL-1B NFkB p65 nuclear translocation imaging;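 active = inhibition above about 30% together with a positive call from visual inspection of the well image, limit read from the data; inconclusive = inhibition above a set limit but visual check negative; inactive = inhibition not above a set limit, visual check negative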;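 note: nuclear over cytoplasmic p65 intensity ratio measured by imaging; 0% = IL-1B stimulated DMSO wells and 100% = unstimulated DMSO wells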
# IL1B cytotox – toxic to HUVEC cells under IL-1B stimulation; HUVEC cell count loss, Hoechst imaging, IL-1B stimulated; cell count reduction, % at 2 µM; 94,000 tested, 0.41% active; AID 845;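 active = cell count reduction more than 3 SD above the screen-wide mean, cut at about 70% in these data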;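 note: normalized per plate to untreated control cells as the no-loss baseline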
# Cav3 T inh – inhibitors of human Cav3.2 T-type calcium channel; O95180; Cav3.2-expressing cells, Fluo-4 calcium fluorescence FDSS; active compounds read low; B-score at 10 µM; 100,000 tested, 4% active;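 active = single-dose well whose peak fluorescence ratio is a statistical outlier from its plate by either plate-standardised score or position-corrected B-score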
# * = called active by the depositor; ? = inconclusive; . = not tested or not shown.
SMILES,NFkB transloc pot,IL1B NFkB inh,IL1B cytotox,Cav3 T inh
O=C(c1ccc2nc(N3CCCCC3)sc2c1)N1CCN(Cc2ccc3c(c2)OCO3)CC1,.,.,.,-3.97*
CCC(C)c1ccc(NC(=S)NCc2cccs2)cc1 (stereo not drawn),-8.9,8.9,-8.1,-3.2*
Cc1nn(Cc2c(Cl)cccc2Cl)c(C)c1N,2.7,-2.7,-14.5,0.596
COc1ccc(-n2c(Cc3cccn3C)nnc2SCC(=O)Nc2ccc(F)cc2F)cc1,.,.,.,-8.44*
CC(C)N(C(=O)COc1ccc(Br)cc1Cl)C(C)C,-2.9,2.9,-11.6,-5.55*
Cc1ccc(CSc2nnc(-c3ccco3)o2)cc1,-6.8,6.8,3.9,-0.857
Cc1ccc(NC(=O)Cc2ncc(C(F)(F)F)cc2Cl)cc1Cl,-1.3,1.3,3.3,-4.79*
CCOc1ccc(NC(=O)CC2C(=O)N(C)C(=S)N2Cc2ccc3c(c2)OCO3)cc1 (stereo not drawn),.,.,.,-1.88
COc1cc(OC)cc(C(=O)Nc2cc(NC(=O)c3ccco3)ccc2OC)c1,9.7,-9.7,-13.0,-0.092
CCOc1ccccc1-c1nc(-c2cc3ccccc3nc2OC)no1,-4.8,4.8,-26.2,0.0664
CCc1cccc2c(C#N)cn(CC(=O)NCc3ccco3)c12,-8.6,8.6,-47.7,-1.98
CC(C)(C)C(=O)Cn1c(=N)n(Cc2ccccc2Cl)c2ccccc21,11.2,-11.2,-57.6,-4.98*
N#C/C(=C/c1ccc(N2CCCCC2)o1)c1cccc(F)c1,1.3,-1.3,-6.7,-5.6*
COCCCNC(=O)Cn1nnc(-c2ccc(NC(=O)c3ccccc3F)cc2)n1,-43.0,43.0*,-12.7,0.808
Cc1ccc(Cl)cc1NC(=O)Cn1cc2c(n1)CCCC2,23.6,-23.6,-8.7,-1.36
CCN(CC)S(=O)(=O)c1cccc(-c2nnc(SCCOc3ccccc3)o2)c1,-5.6,5.6,-38.6,-4.16*
O=c1[nH]c(=O)n(CCO)c2nnn(Cc3ccccc3)c12,-1.6,1.6,-7.3,0.512
O=C(NCc1ccccc1C(F)(F)F)C1CC(c2cccc(F)c2)=NO1 (stereo not drawn),.,.,.,-0.462
CCN(CC)CCNc1nc(-c2ccccc2)c2c(c1C#N)CC(C)(C)OC2,13.5,-13.5,-4.3,-3.68*
COC(=O)CN1CCN(C(c2ccccc2)c2ccccc2)CC1,10.6,-10.6,3.0,1.31
O=S(=O)(NCCSc1nnc(-c2ccco2)n1-c1ccccc1)c1ccccc1,86.1*,-86.1,5.1,-0.108
COC(=O)C1=C(C)N=C2SC(C)C(=O)N2C1/C=C/c1ccccc1OC (stereo not drawn),15.8,-15.8,-1.0,-7.38*
O=C(c1ccccc1C(=O)N1CCN(c2ccccc2F)CC1)N1CCN(c2ccccc2F)CC1,.,.,.,-3.86*
COc1c(C)cc(Br)cc1C(=O)O,2.5,-2.5,89.9*,0.798
Cc1ccccc1N1CCN(c2ncnc3c2cnn3Cc2ccc(Cl)cc2)CC1,-11.6,11.6,-0.3,-4.63*
SMILES,NFkB transloc pot,IL1B NFkB inh,IL1B cytotox,Cav3 T inh
COC(=O)c1c[nH]n2c(=O)cc(C)nc12,-47.0,47.0*,5.2,-0.233
CC(=O)c1ccc(OCC(O)CN2CCN(CC(O)COc3ccc(C(C)=O)cc3)CC2)cc1 (stereo not drawn),0.6,-0.6,-1.4,1.48
CC1CCN(S(=O)(=O)c2ccc3ncn(CC(=O)N(C)Cc4ccccc4)c(=O)c3c2)CC1,34.2,-34.2,4.8,-4.64*
COc1ccc(Br)cc1/C=c1\sc2nc(-c3ccco3)nn2c1=O,.,.,.,-0.191
O=C(Nc1ccc(Oc2ccccc2)cc1)C1CCN(c2c3c(nc4ncnn24)CCC3)CC1,6.8,-6.8,-3.0,0.732
COc1cccc(NC(=O)CSc2nnc(Cc3cccn3C)n2-c2ccc(F)cc2)c1,4.2,-4.2,15.9,-5*
COc1ccc(C)cc1NC(=O)CSc1nnc(COc2ccc(C)cc2)n1Cc1ccco1,-9.1,9.1,-1.3,-4.01
Cc1ccc2nc(/C(C#N)=C\c3ccc(N4CCOCC4)o3)[nH]c2c1,15.6,-15.6,-11.0,-5.01*
Cc1ccc(-n2nc3c(c2NC(=O)c2ccc4c(c2)OCO4)CSC3)cc1,-97.5,97.5*,93.2*,0.0176
O=C(C(c1ccccc1)c1ccccc1)N1CCC(c2nc(-c3ccccc3Cl)no2)CC1,-1.9,1.9,-12.9,-6.22*
Cc1noc(C)c1CSc1nc2sc(C)c(C)c2c(=O)n1-c1ccccc1,-4.9,4.9,-2.2,-1.24
Cc1ccc(Sc2ncccc2COC(=O)Nc2c(C)cccc2C)cc1,-0.3,0.3,-15.3,-5.53*
CCCN(CCC)C(=O)CC(c1ccccc1)c1cc(C)ccc1O (stereo not drawn),0.3,-0.3,-2.7,-5.93*
CCN=c1sc2ccccc2n1CC(O)COc1ccccc1 (stereo not drawn),-8.9,8.9,-129.1,-4.17*
Cc1ccc(OCc2nnc(SCc3nc4ccccc4[nH]3)n2Cc2ccco2)cc1,19.7,-19.7,0.4,-8.45*
Cc1cccc(N2CCN(c3cccc(C)c3)C2c2cccnc2)c1,0.0,0.0,-26.1,-4.82*
CC(C)(C)n1nnnc1C(c1ccc(F)cc1)N(Cc1ccc(F)cc1)Cc1ccco1 (stereo not drawn),-0.7,0.7,-7.3,-6.25*
Cc1ccc(-c2cc(N)n(Cc3ccc(Cl)cc3)n2)cc1,15.0,-15.0,-11.9,-4.97*
CCCc1nc(NCc2ccco2)c(C#N)c2c1COC(C)(C)C2,.,.,.,-0.716
O=C(CSCc1ccccc1)Nc1nccs1,-5.2,5.2,1.5,0.1
C/C(=N\O)C(=O)OC1CC(C)CCC1C(C)C (stereo not drawn),-11.3,11.3,1.0,-4.71*
COc1cc(NC(=O)CCc2nc(-c3cccs3)no2)cc(OC)c1OC,.,.,.,0.602
O=C(NC1CCCCC1)C(c1cccs1)N(Cc1cccs1)C(=O)c1ccco1 (stereo not drawn),1.5,-1.5,-4.3,-4.06*
COc1ccc(N(CC(=O)Nc2ccccc2C(=O)NCc2ccco2)S(C)(=O)=O)cc1,4.2,-4.2,-5.6,0.79
COc1cc(/C=C2/N=C(c3ccccc3)OC2=O)c(F)cc1OCc1ccccc1,.,.,.,-1.28
SMILES,NFkB transloc pot,IL1B NFkB inh,IL1B cytotox,Cav3 T inh
OCCN1CCN(CCCN2c3ccccc3Sc3ccc(C(F)(F)F)cc32)CC1,.,.,.,0.108
O=C(CC1CCCC1)Nc1ccc2c(c1)CCC2,-6.4,6.4,1.6,0.355
COc1cc(N2CCCC2)c(OC)cc1/C=C(/C#N)c1ccc(F)cc1,28.0,-28.0,-5.7,-3.71
CCn1cnc2sc(C(=O)N(Cc3ccc(N(C)C)cc3)Cc3ccco3)c(C)c2c1=O,.,.,.,-3.89
Cc1cccc2cc(C#N)c(NCCNS(=O)(=O)c3ccc4c(c3)OCCO4)nc12,-12.0,12.0,-32.2,-4.19*
O=C(NCc1ccccn1)C1(C(F)(F)F)C/C(=C\CCO)CCCO1 (stereo not drawn),.,.,.,1.25
COc1ccccc1N1CCN(Cc2nc(N)nc(Nc3ccc(C)c(Cl)c3)n2)CC1,-14.7,14.7,10.8,-5.69*
O=C(CSc1ncn[nH]1)N1N=C2/C(=C/c3ccco3)CCCC2C1c1ccco1 (stereo not drawn),20.3,-20.3,10.0,-4.12*
